The supplement of paper PMC11732987, “Enantioselective OTUD7B fragment discovery through chemoproteomics screening and high-throughput optimisation” (Communications Chemistry, 2025)

Key:
Assay in all cases: log2 ratio of Biotin-Ahx-Ub-VS probe labelling (fragment/DMSO); higher = less target engagement (more negative = stronger competition), active = hit call of the paper (q ≤ 0.05, log2 ratio ≤ -1)
Conditions in all cases: compound concentration: 200 uM; treatment time: 3 h
[1] = molecular target: USP16 (UniProt Q9Y5T5)
Chain of USP16 (Q9Y5T5 whole entry, looked up, the tested form may be a part): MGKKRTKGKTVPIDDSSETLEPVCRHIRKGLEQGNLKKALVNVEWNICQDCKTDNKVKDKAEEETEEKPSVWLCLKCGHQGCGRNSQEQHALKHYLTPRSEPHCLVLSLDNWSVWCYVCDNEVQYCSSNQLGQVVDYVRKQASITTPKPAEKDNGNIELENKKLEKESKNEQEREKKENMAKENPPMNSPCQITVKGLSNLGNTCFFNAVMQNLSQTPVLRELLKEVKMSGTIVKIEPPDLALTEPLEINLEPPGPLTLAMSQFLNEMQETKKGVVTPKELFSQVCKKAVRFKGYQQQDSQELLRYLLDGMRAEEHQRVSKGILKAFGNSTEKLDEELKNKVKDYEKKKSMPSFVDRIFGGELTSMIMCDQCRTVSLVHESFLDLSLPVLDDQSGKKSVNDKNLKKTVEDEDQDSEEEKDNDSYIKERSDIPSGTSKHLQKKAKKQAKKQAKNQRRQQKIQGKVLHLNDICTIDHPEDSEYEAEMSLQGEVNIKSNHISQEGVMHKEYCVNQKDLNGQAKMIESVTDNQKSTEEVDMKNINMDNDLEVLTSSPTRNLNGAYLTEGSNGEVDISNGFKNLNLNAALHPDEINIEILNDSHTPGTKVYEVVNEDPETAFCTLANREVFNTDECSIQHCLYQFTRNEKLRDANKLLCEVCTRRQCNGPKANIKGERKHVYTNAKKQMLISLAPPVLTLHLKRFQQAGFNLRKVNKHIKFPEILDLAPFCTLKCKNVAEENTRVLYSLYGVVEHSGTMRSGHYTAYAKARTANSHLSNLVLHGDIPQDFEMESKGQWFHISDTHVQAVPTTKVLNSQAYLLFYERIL
How it was run: (§1)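 Global-median-normalised Spectronaut label-free quantities were compared by unpaired t-test, and values are average log2 ratios of fragment over vehicle. Only proteins with ≥2 unique peptides were used. HEK293T lysate (495 µg per sample) was treated in triplicate with fragment at 200 µM or vehicle for 3 h and then with Biotin-Ahx-Ub-VS at 0.5 µM final for 1 h. Labelled DUBs were then NeutrAvidin-enriched, digested with LysC and trypsin, and run by diaPASEF LC-MS/MS.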

[2] = molecular target: T1, USP19 (UniProt O94966)
T1 sequence (whole entry): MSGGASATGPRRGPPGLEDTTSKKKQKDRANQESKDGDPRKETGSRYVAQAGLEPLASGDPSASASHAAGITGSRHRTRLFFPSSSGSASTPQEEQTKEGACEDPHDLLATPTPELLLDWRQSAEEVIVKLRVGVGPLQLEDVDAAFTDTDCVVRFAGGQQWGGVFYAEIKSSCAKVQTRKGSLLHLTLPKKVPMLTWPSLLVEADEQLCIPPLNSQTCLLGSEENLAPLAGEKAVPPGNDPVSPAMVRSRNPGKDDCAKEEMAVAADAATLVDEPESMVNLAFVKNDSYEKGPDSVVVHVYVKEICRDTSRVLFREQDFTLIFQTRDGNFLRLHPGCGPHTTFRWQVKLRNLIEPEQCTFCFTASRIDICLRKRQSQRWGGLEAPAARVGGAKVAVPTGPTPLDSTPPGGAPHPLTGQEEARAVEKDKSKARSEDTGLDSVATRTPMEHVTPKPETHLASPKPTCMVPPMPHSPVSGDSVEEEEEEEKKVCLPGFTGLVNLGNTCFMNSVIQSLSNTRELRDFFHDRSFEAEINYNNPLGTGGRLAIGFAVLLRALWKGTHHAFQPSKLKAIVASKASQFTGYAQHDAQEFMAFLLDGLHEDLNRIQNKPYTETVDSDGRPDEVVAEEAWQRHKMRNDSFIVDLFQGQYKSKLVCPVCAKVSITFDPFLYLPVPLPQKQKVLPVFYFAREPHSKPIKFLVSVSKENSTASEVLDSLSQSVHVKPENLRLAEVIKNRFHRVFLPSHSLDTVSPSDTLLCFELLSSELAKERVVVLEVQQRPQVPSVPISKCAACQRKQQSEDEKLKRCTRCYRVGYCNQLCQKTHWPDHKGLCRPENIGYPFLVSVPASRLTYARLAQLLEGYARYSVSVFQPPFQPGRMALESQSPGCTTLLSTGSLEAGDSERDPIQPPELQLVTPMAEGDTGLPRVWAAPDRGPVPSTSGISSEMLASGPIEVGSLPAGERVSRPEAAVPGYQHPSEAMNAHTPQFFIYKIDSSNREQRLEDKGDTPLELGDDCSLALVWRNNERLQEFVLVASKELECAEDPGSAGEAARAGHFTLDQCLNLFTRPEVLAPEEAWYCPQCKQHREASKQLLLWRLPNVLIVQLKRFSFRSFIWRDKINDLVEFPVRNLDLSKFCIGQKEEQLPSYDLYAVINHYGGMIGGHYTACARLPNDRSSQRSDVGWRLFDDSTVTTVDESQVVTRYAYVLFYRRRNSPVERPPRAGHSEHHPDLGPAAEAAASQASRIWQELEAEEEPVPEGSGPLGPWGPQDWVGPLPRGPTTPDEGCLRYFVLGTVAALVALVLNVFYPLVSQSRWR
How it was run: as §1

[3] = molecular target: USP24 (UniProt Q9UPU5)
Chain of USP24 (Q9UPU5 whole entry): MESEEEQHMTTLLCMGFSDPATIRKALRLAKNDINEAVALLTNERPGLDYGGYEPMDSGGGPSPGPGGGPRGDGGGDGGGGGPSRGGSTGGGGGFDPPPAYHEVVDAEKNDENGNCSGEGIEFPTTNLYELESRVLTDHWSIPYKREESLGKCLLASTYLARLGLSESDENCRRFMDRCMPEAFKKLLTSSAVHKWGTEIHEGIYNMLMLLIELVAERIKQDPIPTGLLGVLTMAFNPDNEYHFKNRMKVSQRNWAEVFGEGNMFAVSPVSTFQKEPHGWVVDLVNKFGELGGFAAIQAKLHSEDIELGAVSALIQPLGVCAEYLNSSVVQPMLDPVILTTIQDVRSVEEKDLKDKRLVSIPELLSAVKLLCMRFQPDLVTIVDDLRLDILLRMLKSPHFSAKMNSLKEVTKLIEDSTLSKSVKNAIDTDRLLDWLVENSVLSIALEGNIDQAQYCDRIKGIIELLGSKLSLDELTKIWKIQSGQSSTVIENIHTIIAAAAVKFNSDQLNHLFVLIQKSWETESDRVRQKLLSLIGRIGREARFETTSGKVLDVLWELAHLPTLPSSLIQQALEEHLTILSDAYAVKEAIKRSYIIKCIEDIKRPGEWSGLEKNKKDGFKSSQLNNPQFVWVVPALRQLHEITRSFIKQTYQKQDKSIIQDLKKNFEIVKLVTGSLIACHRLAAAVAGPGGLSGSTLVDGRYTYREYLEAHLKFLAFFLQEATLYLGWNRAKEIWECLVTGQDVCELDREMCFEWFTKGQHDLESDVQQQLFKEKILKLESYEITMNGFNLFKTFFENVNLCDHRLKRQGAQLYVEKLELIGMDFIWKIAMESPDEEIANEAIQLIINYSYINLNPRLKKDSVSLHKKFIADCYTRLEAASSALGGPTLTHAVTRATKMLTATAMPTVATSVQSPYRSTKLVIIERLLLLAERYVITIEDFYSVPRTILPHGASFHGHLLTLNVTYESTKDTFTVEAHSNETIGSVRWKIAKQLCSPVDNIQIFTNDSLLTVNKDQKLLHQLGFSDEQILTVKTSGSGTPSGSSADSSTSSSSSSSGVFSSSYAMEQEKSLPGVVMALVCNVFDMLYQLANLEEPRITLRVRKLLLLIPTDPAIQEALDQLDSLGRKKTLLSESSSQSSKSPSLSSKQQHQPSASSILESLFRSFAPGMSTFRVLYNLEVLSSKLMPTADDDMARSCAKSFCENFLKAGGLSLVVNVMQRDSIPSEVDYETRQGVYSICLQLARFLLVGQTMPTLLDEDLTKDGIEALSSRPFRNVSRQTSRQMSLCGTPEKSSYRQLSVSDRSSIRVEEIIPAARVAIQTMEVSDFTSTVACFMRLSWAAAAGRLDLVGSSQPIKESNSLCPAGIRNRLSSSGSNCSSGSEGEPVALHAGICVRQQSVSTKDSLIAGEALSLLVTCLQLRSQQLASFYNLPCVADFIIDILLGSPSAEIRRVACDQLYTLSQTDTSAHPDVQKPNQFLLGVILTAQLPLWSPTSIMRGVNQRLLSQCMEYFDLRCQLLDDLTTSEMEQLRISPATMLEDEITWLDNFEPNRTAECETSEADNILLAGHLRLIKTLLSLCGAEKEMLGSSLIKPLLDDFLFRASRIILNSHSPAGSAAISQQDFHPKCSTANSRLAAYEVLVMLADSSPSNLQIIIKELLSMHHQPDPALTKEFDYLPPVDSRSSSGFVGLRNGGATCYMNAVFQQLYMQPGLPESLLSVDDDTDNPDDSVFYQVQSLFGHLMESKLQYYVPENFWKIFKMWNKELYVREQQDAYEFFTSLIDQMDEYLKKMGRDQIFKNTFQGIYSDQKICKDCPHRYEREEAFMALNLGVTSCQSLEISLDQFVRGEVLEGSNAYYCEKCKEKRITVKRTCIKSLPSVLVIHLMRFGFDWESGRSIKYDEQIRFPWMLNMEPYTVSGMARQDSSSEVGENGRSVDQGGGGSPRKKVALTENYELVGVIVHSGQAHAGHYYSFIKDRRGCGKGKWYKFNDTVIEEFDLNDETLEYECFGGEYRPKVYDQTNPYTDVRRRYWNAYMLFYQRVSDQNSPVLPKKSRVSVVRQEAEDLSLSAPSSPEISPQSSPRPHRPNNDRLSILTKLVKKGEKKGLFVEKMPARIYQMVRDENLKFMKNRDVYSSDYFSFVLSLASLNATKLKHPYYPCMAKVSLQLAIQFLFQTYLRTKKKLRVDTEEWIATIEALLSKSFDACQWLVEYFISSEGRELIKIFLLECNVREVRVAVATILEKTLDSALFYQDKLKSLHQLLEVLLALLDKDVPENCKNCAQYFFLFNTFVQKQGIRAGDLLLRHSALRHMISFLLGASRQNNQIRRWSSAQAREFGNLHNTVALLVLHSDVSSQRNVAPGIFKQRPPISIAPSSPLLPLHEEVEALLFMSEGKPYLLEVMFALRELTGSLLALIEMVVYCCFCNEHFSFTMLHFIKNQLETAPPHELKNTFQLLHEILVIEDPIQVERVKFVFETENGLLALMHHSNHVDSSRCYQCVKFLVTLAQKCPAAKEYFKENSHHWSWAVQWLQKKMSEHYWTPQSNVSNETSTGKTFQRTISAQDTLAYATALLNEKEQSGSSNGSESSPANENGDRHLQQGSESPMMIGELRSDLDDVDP
How it was run: as §1

[4] = molecular target: T2, USP25 (UniProt Q9UHP3)
T2 sequence (whole entry): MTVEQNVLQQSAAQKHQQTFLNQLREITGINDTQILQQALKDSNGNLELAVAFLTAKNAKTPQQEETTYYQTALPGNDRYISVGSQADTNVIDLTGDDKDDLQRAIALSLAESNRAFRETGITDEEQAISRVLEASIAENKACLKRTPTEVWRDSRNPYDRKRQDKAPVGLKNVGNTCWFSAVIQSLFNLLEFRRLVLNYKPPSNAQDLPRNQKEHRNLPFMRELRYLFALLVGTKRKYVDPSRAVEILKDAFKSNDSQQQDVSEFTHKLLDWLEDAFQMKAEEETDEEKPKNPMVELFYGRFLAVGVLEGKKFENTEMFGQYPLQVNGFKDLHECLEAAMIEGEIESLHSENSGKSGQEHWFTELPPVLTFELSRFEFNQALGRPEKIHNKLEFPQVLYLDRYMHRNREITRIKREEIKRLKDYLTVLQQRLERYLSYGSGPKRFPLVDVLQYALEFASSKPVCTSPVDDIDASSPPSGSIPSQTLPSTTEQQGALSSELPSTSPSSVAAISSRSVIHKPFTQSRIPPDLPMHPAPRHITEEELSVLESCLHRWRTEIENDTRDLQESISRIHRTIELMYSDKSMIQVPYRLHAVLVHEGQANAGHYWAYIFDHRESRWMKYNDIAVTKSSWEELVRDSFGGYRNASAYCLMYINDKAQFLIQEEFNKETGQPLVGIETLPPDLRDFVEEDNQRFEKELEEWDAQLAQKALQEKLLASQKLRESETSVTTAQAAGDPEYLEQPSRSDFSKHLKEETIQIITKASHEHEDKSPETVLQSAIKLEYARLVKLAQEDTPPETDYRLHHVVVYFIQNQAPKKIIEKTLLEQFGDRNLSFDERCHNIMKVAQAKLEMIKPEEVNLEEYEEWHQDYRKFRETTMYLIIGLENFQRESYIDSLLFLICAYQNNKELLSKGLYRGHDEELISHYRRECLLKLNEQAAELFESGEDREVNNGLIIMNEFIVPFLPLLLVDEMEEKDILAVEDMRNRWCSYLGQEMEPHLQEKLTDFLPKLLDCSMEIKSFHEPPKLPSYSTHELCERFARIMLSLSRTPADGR
How it was run: as §1

[5] = molecular target: T3, USP28 (UniProt Q96RU2)
T3 sequence (whole entry): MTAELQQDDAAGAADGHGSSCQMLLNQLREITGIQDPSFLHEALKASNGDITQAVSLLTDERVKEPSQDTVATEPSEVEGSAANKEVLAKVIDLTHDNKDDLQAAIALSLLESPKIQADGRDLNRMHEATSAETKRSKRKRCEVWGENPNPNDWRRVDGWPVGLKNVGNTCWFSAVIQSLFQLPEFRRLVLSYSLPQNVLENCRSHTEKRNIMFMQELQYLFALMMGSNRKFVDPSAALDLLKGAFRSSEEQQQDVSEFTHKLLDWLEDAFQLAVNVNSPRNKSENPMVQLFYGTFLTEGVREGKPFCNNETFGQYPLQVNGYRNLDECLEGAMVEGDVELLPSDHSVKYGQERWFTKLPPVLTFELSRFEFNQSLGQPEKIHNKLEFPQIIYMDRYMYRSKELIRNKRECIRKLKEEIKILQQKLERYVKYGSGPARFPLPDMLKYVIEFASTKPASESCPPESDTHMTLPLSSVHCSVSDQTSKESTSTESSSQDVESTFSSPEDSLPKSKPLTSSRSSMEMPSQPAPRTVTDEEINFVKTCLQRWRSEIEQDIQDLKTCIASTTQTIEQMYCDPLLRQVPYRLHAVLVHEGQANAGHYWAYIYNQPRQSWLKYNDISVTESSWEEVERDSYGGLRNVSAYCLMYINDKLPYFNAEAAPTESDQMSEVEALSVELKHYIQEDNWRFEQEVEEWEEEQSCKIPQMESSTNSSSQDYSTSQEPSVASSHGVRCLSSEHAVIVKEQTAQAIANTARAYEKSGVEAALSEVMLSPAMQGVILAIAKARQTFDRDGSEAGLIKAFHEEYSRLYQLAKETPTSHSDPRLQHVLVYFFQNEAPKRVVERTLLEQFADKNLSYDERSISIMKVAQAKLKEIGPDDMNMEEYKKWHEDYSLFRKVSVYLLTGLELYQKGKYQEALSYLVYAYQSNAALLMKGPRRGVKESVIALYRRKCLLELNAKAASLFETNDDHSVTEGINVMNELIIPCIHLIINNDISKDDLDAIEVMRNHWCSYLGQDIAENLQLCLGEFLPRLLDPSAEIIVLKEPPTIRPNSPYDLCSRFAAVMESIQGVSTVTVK
How it was run: as §1

Measured: log2 ratio of Biotin-Ahx-Ub-VS probe labelling

CNC(=O)C1CCN(C(=O)CCl)CC1
inactive: [1] 0.31 | [2] -0.122 | [3] -0.198 | [4] -0.123 | [5] -0.243
